Assay results published in the supplement of paper PMC9262897, “Low-cost anti-mycobacterial drug discovery using engineered E. coli” (Nature Communications, 2022).
Counter-ions that a name gives are not always drawn. ± gives the standard deviation of the averaged measurements.

Columns and labels:
Assay in all cases: growth (OD600 after 10 h); higher = more growth (less inhibition)
[1] = system: E. coli TESEC Alr+ wild-type control; conditions: compound 0.1 mM; raw OD600 reference: median of DMSO wells 0.241, cell-free background 0.041
Protocol: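 TESEC Mtb Alr E. coli, or the Alr+ wild-type control, in 384-well plates with Prestwick library compounds at 0.1 mM and 1% DMSO, across arabinose induction levels of 1E3 to 1E7 nM. Growth is read as OD600 after 10 h at 37 °C in triplicate biological replicates.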

E. coli TESEC Mtb Asd = conditions: compound 0.1 mM
Protocol: (§1)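 TESEC E. coli strains in which the native enzyme is deleted and replaced by arabinose-inducible Mtb Asd, DapB, CysH or TrpD, each grown in its selective medium. Strains were screened against the Prestwick library at 0.1 mM and 1% DMSO in 384-well format at low and high arabinose induction. Growth is read as OD600 after 10 h in triplicate.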

E. coli TESEC Mtb DapB = conditions: compound 0.1 mM
Protocol: as §1

E. coli TESEC Mtb Alr = conditions: compound 0.1 mM
Protocol: (§2)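 TESEC Mtb Alr E. coli (ΔaraC ΔtolC ΔentC Δalr ΔdadX, arabinose-inducible Mtb Alr) or the Alr+ wild-type control strain, grown in defined M9-fructose medium without D-alanine in 96-well plates with Prestwick library compounds at 0.1 mM and 1% DMSO. Low Alr induction is 0.1 µM arabinose and high induction is 10 mM arabinose.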

[2] = system: E. coli TESEC Alr+ wild-type control; conditions: compound 0.1 mM; raw OD600 reference: median of DMSO wells 0.49, cell-free background 0.052
Protocol: as §2

[3] = arabinose induction (level): High, raw OD600 reference: median of DMSO wells 0.331, cell-free background 0.041
[4] = arabinose induction (level): Low, raw OD600 reference: median of DMSO wells 0.417, cell-free background 0.041
[5] = arabinose induction (level): High, raw OD600 reference: median of DMSO wells […], cell-free background 0.041
[6] = arabinose induction (level): Low, raw OD600 reference: median of DMSO wells 0.227, cell-free background 0.041
[7] = arabinose 100 nM, raw OD600 reference: median of DMSO wells 0.413, cell-free background 0.052
[8] = arabinose 10000000 nM, raw OD600 reference: median of DMSO wells […], cell-free background 0.052

SMILES	growth [1]	growth (E. coli TESEC Mtb Asd; [3])	growth (E. coli TESEC Mtb Asd; [4])	growth (E. coli TESEC Mtb DapB; [5])	growth (E. coli TESEC Mtb DapB; [6])	growth (E. coli TESEC Mtb Alr; [7])	growth (E. coli TESEC Mtb Alr; [8])	growth [2]
Cc1onc(-c2ccccc2)c1-c1ccc(S(N)(=O)=O)cc1 [Valdecoxib]	0.124 ± 0.0019	0.196 ± 0.038	0.245 ± 0.045	0.178 ± 0.015	0.229 ± 0.022	0.4007 ± 0.0035	0.198 ± 0.016	–
CN(C)CCC=C1c2ccccc2C=Cc2ccccc21 [Cyclobenzaprine hydrochloride]	0.1703 ± 0.0014	0.161 ± 0.0091	0.262 ± 0.022	0.175 ± 0.011	0.203 ± 0.027	0.401 ± 0.0064	0.231 ± 0.018	0.5608 ± 0.002
NC[C@@H]1O[C@@H](O[C@H]2[C@H](O)[C@@H](O[C@H]3O[C@H](CO)[C@@H](O)[C@H](N)[C@H]3O)[C@H](N)C[C@@H]2N)[C@@H](O)[C@H](O)[C@H]1O [Kanamycin A sulfate]	0.247 ± 0.0031	0.245 ± 0.044	0.404 ± 0.073	–	–	0.403 ± 0.008	0.353 ± 0.014	–
CCn1cc(C(=O)O)c(=O)c2ccc(C)nc21 [Nalidixic acid sodium salt]	0.04987 ± 0.00029	0.09847 ± 0.00049	0.0829 ± 0.0083	0.0992 ± 0.0072	0.0689 ± 0.0001	0.0753 ± 0.014	0.0595 ± 0.0029	0.0678 ± 0.0015
CC(C)NCC(O)c1ccc2ccccc2c1 (stereo not drawn) [Pronethalol hydrochloride]	0.245 ± 0.013	0.247 ± 0.045	0.431 ± 0.085	–	–	0.403 ± 0.012	0.351 ± 0.017	–
Clc1ccc2nsnc2c1NC1=NCCN1 [Tizanidine HCl]	0.245 ± 0.011	0.248 ± 0.011	0.383 ± 0.057	–	–	0.401 ± 0.0081	0.325 ± 0.015	0.623 ± 0.019
CCOC(=O)O[C@]1(C(=O)COC(=O)CC)CC[C@H]2[C@@H]3CCC4=CC(=O)C=C[C@]4(C)[C@H]3[C@@H](O)C[C@@]21C [Prednicarbate]	0.201 ± 0.0033	0.438 ± 0.024	0.37 ± 0.053	0.193 ± 0.008	0.237 ± 0.026	0.401 ± 0.0095	0.28 ± 0.027	–
O=C(O)CCCC[C@@H]1SC[C@@H]2NC(=O)N[C@@H]21 [Biotin]	0.257 ± 0.0089	0.347 ± 0.05	0.418 ± 0.045	–	–	0.408 ± 0.0076	0.354 ± 0.014	0.615 ± 0.056
CC(C)NC[C@@H](O)COc1cccc2ccccc12 [(R)-Propranolol hydrochloride]	0.205 ± 0.01	0.263 ± 0.076	0.2622 ± 0.0023	0.193 ± 0.01	0.212 ± 0.027	0.4273 ± 0.0035	0.326 ± 0.012	–
Cc1cccc(C)c1NC(=O)CN1CCN(CCCC(c2ccc(F)cc2)c2ccc(F)cc2)CC1 [Lidoflazine]	0.239 ± 0.0079	0.333 ± 0.059	0.361 ± 0.11	0.232 ± 0.026	0.227 ± 0.015	0.4122 ± 0.0027	0.379 ± 0.012	–
CNCCC=C1c2ccccc2CCc2ccccc21 [Nortriptyline hydrochloride]	0.188 ± 0.014	0.137 ± 0.0013	0.179 ± 0.0089	–	–	0.4083 ± 0.0029	0.264 ± 0.013	0.46 ± 0.061
O=C1c2c(O)cccc2Cc2cccc(O)c21 [Anthralin]	0.161 ± 0.0039	0.22 ± 0.013	0.306 ± 0.13	0.246 ± 0.017	0.229 ± 0.051	0.29 ± 0.034	0.239 ± 0.03	–
CN(C)CCN(Cc1cccs1)c1ccccn1 [Methapyrilene hydrochloride]	0.216 ± 0.0071	0.257 ± 0.024	0.41 ± 0.059	0.175 ± 0.0071	0.193 ± 0.0062	0.402 ± 0.011	0.332 ± 0.011	0.644 ± 0.021
CNc1ncnc2c1ncn2[C@@H]1O[C@H](CO)[C@@H](O)[C@H]1O [N6-methyladenosine]	0.283 ± 0.008	0.343 ± 0.044	0.416 ± 0.023	0.21 ± 0.0029	0.209 ± 0.0066	0.28 ± 0.065	0.364 ± 0.0048	–
OCCOCCN1CCN(C(c2ccccc2)c2ccc(Cl)cc2)CC1 (stereo not drawn) [Hydroxyzine dihydrochloride]	0.142 ± 0.0048	0.164 ± 0.0026	0.27 ± 0.013	–	–	0.421 ± 0.009	0.219 ± 0.011	0.45 ± 0.02
COc1ccccc1OCC(O)COC(N)=O (stereo not drawn) [Methocarbamol]	0.2535 ± 0.00091	0.292 ± 0.018	0.397 ± 0.058	0.178 ± 0.012	0.183 ± 0.018	0.412 ± 0.0098	0.347 ± 0.0072	0.509 ± 0.11
COc1ccc2c(c1)c(CC(=O)O)c(C)n2C(=O)c1ccc(Cl)cc1 [Indomethacin]	0.141 ± 0.0034	0.172 ± 0.017	0.196 ± 0.036	0.156 ± 0.0079	0.214 ± 0.073	0.366 ± 0.032	0.143 ± 0.0065	0.392 ± 0.0071
Cc1ncc([N+](=O)[O-])n1CC(O)CCl (stereo not drawn) [Ornidazole]	0.233 ± 0.0094	0.381 ± 0.015	0.421 ± 0.028	–	–	0.409 ± 0.0059	0.369 ± 0.02	0.43 ± 0.049
NS(=O)(=O)c1cc(C(=O)O)cc(N2CCCC2)c1Oc1ccccc1 [Piretanide]	0.243 ± 0.0085	0.405 ± 0.0083	0.4 ± 0.034	–	–	0.4122 ± 0.0034	0.341 ± 0.0064	0.444 ± 0.0057
CCOc1cc(CC(=O)N[C@@H](CC(C)C)c2ccccc2N2CCCCC2)ccc1C(=O)O [Repaglinide]	0.185 ± 0.0042	0.282 ± 0.03	0.247 ± 0.032	–	–	0.4 ± 0.0047	0.306 ± 0.014	0.482 ± 0.005
O=C(O)[C@H]1/C(=C/CO)O[C@@H]2CC(=O)N21 [Clavulanate potassium salt]	0.155 ± 0.0016	0.535 ± 0.033	0.387 ± 0.062	0.182 ± 0.0081	0.164 ± 0.012	0.0839 ± 0.04	0.101 ± 0.017	–
O=C(NCCN1CCOCC1)c1ccc(Cl)cc1 [Moclobemide]	0.233 ± 0.0068	0.323 ± 0.11	0.395 ± 0.14	0.191 ± 0.0078	0.217 ± 0.025	0.416 ± 0.0096	0.338 ± 0.009	–
C=CC[N@@+]12CC[C@@]34c5ccccc5N5/C=C6/[C@H]7C[C@H]8[C@@]9(CC[N@@+]8(CC=C)C/C7=C/CO)c7ccccc7N(/C=C(/[C@@H](C[C@@H]31)/C(=C\CO)C2)[C@H]54)[C@@H]69 [Alcuronium chloride]	0.214 ± 0.0094	0.159 ± 0.0074	0.184 ± 0.044	0.197 ± 0.027	0.196 ± 0.023	0.41 ± 0.013	0.351 ± 0.0099	0.456 ± 0.037
CN(Cc1cnc2nc(N)nc(N)c2n1)c1ccc(C(=O)N[C@@H](CCC(=O)O)C(=O)O)cc1 (racemic) [Amethopterin (R,S)]	0.213 ± 0.01	0.213 ± 0.024	0.368 ± 0.029	–	–	0.244 ± 0.13	0.125 ± 0.0053	–
CCOC(=O)/C=C(C)/C=C/C=C(C)/C=C/c1c(C)cc(OC)c(C)c1C [Etretinate]	0.242 ± 0.0089	0.257 ± 0.042	0.341 ± 0.025	0.1575 ± 0.0014	0.186 ± 0.0064	0.41 ± 0.0092	0.344 ± 0.014	0.544 ± 0.058
CC(C)(C)C(=O)OCOC(=O)[C@@H]1N2C(=O)[C@@H](NC(=O)[C@H](N)c3ccccc3)[C@H]2SC1(C)C [Pivampicillin]	0.26 ± 0.0055	0.376 ± 0.075	0.396 ± 0.018	0.216 ± 0.058	0.24 ± 0.024	0.4 ± 0.012	0.379 ± 0.028	–
CC(C)(S)C(N)C(=O)O (racemic) [D,L-Penicillamine]	0.251 ± 0.0054	0.307 ± 0.03	0.413 ± 0.018	–	–	0.403 ± 0.0076	0.35 ± 0.014	0.437 ± 0.0091
O=C(O)c1cc(=O)c2c(OCC(O)COc3cccc4oc(C(=O)O)cc(=O)c34)cccc2o1 [Cromolyn disodium salt]	0.2571 ± 0.0016	0.389 ± 0.04	0.489 ± 0.01	–	–	0.403 ± 0.011	0.361 ± 0.01	0.602 ± 0.064
